Data as given in PubChem BioAssay (NCI).
Compounds without any hit were thinned out: in the full panel of roughly 83,000, 20% have a hit.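 Single-concentration screen, 48 h exposure, 96-well plates. Endpoint: percent growth. Below 10 = active.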 A number with no mark means an inactive call. Active and inactive are the calls of the source.

tested on: SW-620 colon; test: NCI-60 one-dose screen, 48 h (100 = growth as untreated, 0 = no growth, -100 = all killed); settings: 10 µM

| Compound | growth |
| --- | --- |
| CCOc1ccc(Nc2nc3ccccc3nc2Nc2ccc(OCC)cc2)cc1 | 75.5% |
| O=c1cc(-c2ccccc2)oc2cc(OCCCCNCc3ccccc3)cc(O)c12 | -39.1% (active) |
| Cc1ccc(C(C)C)cc1NC(=O)c1ccccc1N(C)C | 106% |
| CCCCSc1nc(Nc2ccc(/C(C)=N/NC(N)=S)cc2)c(C#N)c(-c2ccc(F)cc2)n1 | 67.7% |
| O=C(c1ccc(Cl)cc1)C1[C@H](c2ccccc2Br)[C@@H](c2ccccc2)NC12C(=O)Nc1ccccc12 (stereo partly drawn) | 5.99% (active) |
| CC(=O)c1ccc(NC(=O)NCn2c(=O)[nH]c3ccccc3c2=O)cc1 | 101% |
| [2H]C([2H])([2H])Oc1ccc2ncc(C#Cc3cncc(C(=O)Nc4ccc(CN5CCN(C)CC5)c(C(F)(F)F)c4)c3)n2n1 | -67.8% (active) |
| O=C1Nc2cc(Cl)ccc2/C1=C/c1ccc(OCc2ccc(Br)cc2F)cc1 | -56% (active) |
| CCCCCCCCCCCCCCCCCCCC(=O)NCCc1c[nH]c2ccc(OC(=O)CCCC(=O)OCCOOCCOOCCOOCCOOCCOOCCOOCCOOCCOOCCOOCCOOCCOOCCOC)cc12 | 83% |
| C[C@H]1[C@H](C)CC[C@]2(COC(=O)CCC(=O)NCC#CCN3CCNCC3)CC[C@]3(C)C(=CC[C@@H]4[C@@]5(C)CCCNC(C)(C)[C@@H]5CC[C@]43C)[C@H]12 | -2.55% (active) |
| COc1ccc2nc(Cl)c(-c3cc(-c4ccccc4)nc(N)n3)cc2c1 | -60.2% (active) |
| COc1ccc(CN2[C@H](C(=O)NCCCCCCC(=O)NO)Cc3c([nH]c4ccccc34)[C@H]2C2CC2)cc1 | -68.1% (active) |
| CN1CCN(c2ccc(Nc3nc(NCCCNC(=O)c4ccccc4)c4sccc4n3)cc2)CC1 | 60.6% |
| C=C1CC[C@H](C(=C)C)[C@H]2C=C(C)C(=O)C3=C(C(=O)[C@@](C)(O)C3)[C@H]12 | -53.3% (active) |
| COc1ccc(N(C)c2cc(C#N)nc3ccccc23)cc1N | 19% |
| COc1ccc(C(C)=C(c2ccc(OCCCN(C)C)cc2)c2ccc(OCCCN(C)C)cc2)cc1 | -59.4% (active) |
| CC1(c2ccccc2)NC(=O)N(CC(=O)Nc2ccc(C(=O)/C=C/c3ccc(Cl)cc3)cc2)C1=O (stereo not drawn) | -58.9% (active) |
| NC(=Nc1ccc(OCCCCCCCCn2ccnn2)cc1)c1ccccc1 | 32.4% |
| COC[C@@H](CC(C)C)N=C1N/C(=C\c2ccc3ncsc3c2)C(=O)N1C | 2.99% (active) |

| Compound | growth |
| --- | --- |
| O=C(CSc1ccc(-c2ccc(Cl)cc2)nn1)Nc1ccc(Cl)c(C(F)(F)F)c1 | 36% |
| Cc1ccc(NC(=O)NCn2c(=O)[nH]c3ccccc3c2=O)cc1 | 78.5% |
| Cc1cc(C)cc(Oc2cccc(-c3c(C)nnn3C3CCN(CCN(C)C)CC3)n2)c1 | 45.9% |
| CC(=O)NCC1=C(C)C=C2C(=O)[C@](C)(O)C3(CC3)C(C)=C21 | 70.1% |
| O=C(Nc1ccc(OCC(=O)c2ccccc2)cc1)Nc1ccc(Cl)c(C(F)(F)F)c1 | 32% |
| CCOC(=O)c1c(CSc2ccccc2)n(C)c2cc(CN(C)C)c(O)c(CN(C)C)c12 | 23.1% |
| Cc1ccc(-c2cc(-c3cc4ccccc4nc3Cl)[nH]c(=O)n2)cc1 | -46.3% (active) |
| COc1ccc([C@H]2C(C(=O)c3ccc(Cl)cc3)C3(N[C@@H]2c2ccccc2)C(=O)Nc2ccc(Br)cc23)cc1 (stereo partly drawn) | 7.87% (active) |
| O=C(CS(=O)(=O)c1oc(-c2ccc(Cl)cc2)nc1S(=O)(=O)c1ccc(Cl)cc1)N1CCOCC1 | -18.3% (active) |
| COc1ccc(C=CC(=O)c2ccc(-n3c(C)nc4c(cnn4-c4ccccc4)c3=O)cc2)cc1 | 75.1% |
| O=C1Nc2ccc(Cl)cc2/C1=C/c1cccc(OCc2ccccc2)c1 | 45.4% |
| CN(C)c1ccc(/C=C/C(=O)c2ccc(NC(=O)CN3C(=O)NC(C)(c4ccccc4)C3=O)cc2)cc1 (stereo not drawn) | 74.5% |
| COc1cccc(C(N)=Nc2ccc(OCCCCCCn3cncn3)cc2)c1 | 38.1% |
| CN1CCN(Cc2ccc(C(=O)Nc3cccc(Nc4ccc5cc(O)ccc5n4)c3)cc2C(F)(F)F)CC1 | -83.1% (active) |
| Nc1nnc(-c2c[nH]c3ccc(F)cc23)c(-c2c[nH]c3ncccc23)n1 | 73.6% |
| C/C(=C\CC/C=C(\C)CC/C=C(\C)CC[C@@H](O)C(C)(C)O)CC/C=C(\C)CC[C@@H](O)C(C)(C)O | 43% |
| Cc1ccc(-c2ccc(SCC(=O)Nc3ccc(Cl)c(C(F)(F)F)c3)nn2)cc1 | 24.2% |
| CN1CCN(c2ccc(Nc3nc(NCCCNC(=O)c4ccc(F)cc4)c4sccc4n3)cc2)CC1 | 58.3% |
| C#Cc1ccc(S(=O)(=O)Nc2cccc(-c3csc(NC(C)=O)n3)c2)cc1 | 95.2% |
